Data: PubChem BioAssay AID1159580 (chemical genetic matrix, 2015)
Several values for one entry are separate records, joined by “and”; a condition that tells them apart may be missing. Equal entries are not always repeated. Among all 5,500 compounds or so, about 2,000 (36%) were called active. Roughly 18% stayed inconclusive and do not appear here. Rule as the data show it: active = normalized growth mostly below about 0.91 (no sharp cut-off); inconclusive = no clear call, values can overlap the other calls; inactive = mostly above about 0.92. Some of the results follow. Where a structure was tested more than once in an assay, its records may differ in their call.

Assay: chemical genetic growth profiling, strain panel (AID 1159580);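 also: tested at 20 µM; growth read once vehicle control cultures reached saturation at 30 °C; 1 = growth at the plate median or of vehicle wells; lower values mean less growth of the strain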
Conditions: growth OD

Measured: normalized growth

C/C=C/CC(C)C(O)C1C(=O)NC(CC)C(=O)N(C)CC(=O)N(C)C(CC(C)C)C(=O)NC(C(C)C)C(=O)N(C)C(CC(C)C)C(=O)NC(C)C(=O)NC(C)C(=O)N(C)C(CC(C)C)C(=O)N(C)C(CC(C)C)C(=O)N(C)C(C(C)C)C(=O)N1C (stereo unspecified)
active: S. cerevisiae deletion strains, locus YKR001C, strain vps1, stronger effect = lower value 0.619 | S. cerevisiae deletion strains, locus YLR039C, strain RIC1, stronger effect = lower value 0.621 | S. cerevisiae deletion strains, locus YLR262C, strain YPT6 (second series), stronger effect = lower value 0.573 | S. cerevisiae deletion strains, locus YLR262C, strain YPT6, stronger effect = lower value 0.509 | S. cerevisiae deletion strains, locus YLR342W, strain FKS1 (second series), stronger effect = lower value 0.173 | S. cerevisiae deletion strains, locus YLR342W, strain FKS1, stronger effect = lower value 0.247 | S. cerevisiae deletion strains, locus YMR231W, strain pep5, stronger effect = lower value 0.404
inactive: S. cerevisiae deletion strains, locus YJR075W, strain HOC1, stronger effect = lower value 0.978 | S. cerevisiae deletion strains, locus YKL009W, strain mrt4, stronger effect = lower value 1.01 | S. cerevisiae deletion strains, locus YKL068W, stronger effect = lower value 1 | S. cerevisiae deletion strains, locus YKL085W, strain MDH1 (second series), stronger effect = lower value 0.984 | S. cerevisiae deletion strains, locus YKL085W, strain MDH1, stronger effect = lower value 0.984 | S. cerevisiae deletion strains, locus YKL160W, strain elf1, stronger effect = lower value 1.04 | S. cerevisiae deletion strains, locus YKL190W, strain CNB1, stronger effect = lower value 0.999 | S. cerevisiae deletion strains, locus YKR026C, strain gcn3, stronger effect = lower value 1.01 | S. cerevisiae deletion strains, locus YKR091W, strain srl3, stronger effect = lower value 1.02 | S. cerevisiae deletion strains, locus YLL001W, strain dnm1, stronger effect = lower value 1.02 | S. cerevisiae deletion strains, locus YLL026W, stronger effect = lower value 1.01 | S. cerevisiae deletion strains, locus YLL041C, strain sdh2, stronger effect = lower value 1.02 | S. cerevisiae deletion strains, locus YLR027C, strain aat2, stronger effect = lower value 1.02 | S. cerevisiae deletion strains, locus YLR058C, strain SHM2, stronger effect = lower value 1.01 | S. cerevisiae deletion strains, locus YLR102C, strain apc9, stronger effect = lower value 1.01 | S. cerevisiae deletion strains, locus YLR113W, strain HOG1, stronger effect = lower value 0.986 | S. cerevisiae deletion strains, locus YLR221C, strain rsa3, stronger effect = lower value 1.02 | S. cerevisiae deletion strains, locus YLR258W, strain gsy2, stronger effect = lower value 1.01 | S. cerevisiae deletion strains, locus YLR268W, strain sec22, stronger effect = lower value 1.01 | S. cerevisiae deletion strains, locus YLR320W, strain mms22, stronger effect = lower value 1.01 | S. cerevisiae deletion strains, locus YLR330W, strain CHS5, stronger effect = lower value 1.01 | S. cerevisiae deletion strains, locus YLR357W, strain rsc2, stronger effect = lower value 0.978 | S. cerevisiae deletion strains, locus YLR370C, strain arc18, stronger effect = lower value 1.01 | S. cerevisiae deletion strains, locus YLR371W, strain rom2, stronger effect = lower value 1.03 | S. cerevisiae deletion strains, locus YLR384C, strain iki3, stronger effect = lower value 1.01 | S. cerevisiae deletion strains, locus YLR418C, strain cdc73, stronger effect = lower value 0.925 | S. cerevisiae deletion strains, locus YML016C, strain PPZ1, stronger effect = lower value 1.02 | S. cerevisiae deletion strains, locus YML032C, strain rad52, stronger effect = lower value 1.04 | S. cerevisiae deletion strains, locus YML120C, strain ndi1, stronger effect = lower value 1.02 | S. cerevisiae deletion strains, locus YML124C, strain tub3, stronger effect = lower value 1.03 | S. cerevisiae deletion strains, locus YMR058W, strain fet3, stronger effect = lower value 1.02 | S. cerevisiae deletion strains, locus YMR078C, strain ctf18, stronger effect = lower value 1.01 | S. cerevisiae deletion strains, locus YMR125W, strain sto1, stronger effect = lower value 0.915 | S. cerevisiae deletion strains, locus YMR129W, stronger effect = lower value 1.01 | S. cerevisiae deletion strains, locus YMR205C, strain PFK2, stronger effect = lower value 0.978 | S. cerevisiae deletion strains, locus YMR223W, strain ubp8, stronger effect = lower value 1.04 | S. cerevisiae deletion strains, locus YMR263W, strain SAP30, stronger effect = lower value 0.99 | S. cerevisiae deletion strains, locus YNL067W, strain RPL9B, stronger effect = lower value 0.97 | S. cerevisiae deletion strains, locus YNL071W, strain lat1, stronger effect = lower value 1.03 | S. cerevisiae deletion strains, locus YNL128W, strain TEP1, stronger effect = lower value 0.948 | S. cerevisiae deletion strains, locus YNL153C, strain GIM3, stronger effect = lower value 0.97 | S. cerevisiae deletion strains, locus YNL175C, strain NOP13, stronger effect = lower value 0.963 | S. cerevisiae deletion strains, locus YNL183C, strain NPR1, stronger effect = lower value 0.955 | S. cerevisiae deletion strains, locus YNL197C, strain WHI3, stronger effect = lower value 0.955 | S. cerevisiae deletion strains, locus YNL209W, strain ssb2, stronger effect = lower value 1.01 | S. cerevisiae deletion strains, locus YNL224C, strain SQS1, stronger effect = lower value 0.966 | S. cerevisiae deletion strains, locus YNL233W, strain BNI4, stronger effect = lower value 0.986 | S. cerevisiae deletion strains, locus YNL248C, strain rpa49, stronger effect = lower value 1.02 | S. cerevisiae deletion strains, locus YNL250W, strain rad50, stronger effect = lower value 1.01 | S. cerevisiae deletion strains, locus YNL271C, strain bni1, stronger effect = lower value 1.01 | S. cerevisiae deletion strains, locus YNL298W, strain CLA4, stronger effect = lower value 0.987 | S. cerevisiae deletion strains, locus YNL307C, strain MCK1, stronger effect = lower value 1.04 | S. cerevisiae deletion strains, locus YNL322C, strain KRE1 (second series), stronger effect = lower value 1.01 | S. cerevisiae deletion strains, locus YNL322C, strain KRE1, stronger effect = lower value 1.03 and 1 | S. cerevisiae deletion strains, locus YNR049C, strain mso1, stronger effect = lower value 1.02 | S. cerevisiae deletion strains, locus YNR052C, strain pop2, stronger effect = lower value 1.04 | S. cerevisiae deletion strains, locus YOL006C, strain TOP1, stronger effect = lower value 0.83 | S. cerevisiae deletion strains, locus YOL012C, strain htz1 1.73 | S. cerevisiae deletion strains, locus YOL147C, strain pex11, stronger effect = lower value 1.02 | S. cerevisiae deletion strains, locus YOR001W, strain rrp6, stronger effect = lower value 1.03 | S. cerevisiae deletion strains, locus YOR061W, strain CKA2, stronger effect = lower value 0.967 | S. cerevisiae deletion strains, locus YOR069W, strain VPS5, stronger effect = lower value 1.02 | S. cerevisiae deletion strains, locus YOR070C, strain gyp1, stronger effect = lower value 1.01 | S. cerevisiae deletion strains, locus YOR080W, strain dia2, stronger effect = lower value 1 | S. cerevisiae deletion strains, locus YOR083W, strain WHI5 (second series), stronger effect = lower value 0.869 | S. cerevisiae deletion strains, locus YOR083W, strain WHI5, stronger effect = lower value 1.02 | S. cerevisiae deletion strains, locus YOR106W, strain vam3, stronger effect = lower value 0.975 | S. cerevisiae deletion strains, locus YOR136W, strain idh2, stronger effect = lower value 1.03 | S. cerevisiae deletion strains, locus YOR144C, strain elg1, stronger effect = lower value 1.02 | S. cerevisiae deletion strains, locus YOR184W, strain ser1, stronger effect = lower value 1.03 | S. cerevisiae deletion strains, locus YOR231W, strain MKK1, stronger effect = lower value 0.975 | S. cerevisiae deletion strains, locus YOR265W, strain rbl2, stronger effect = lower value 1.02 | S. cerevisiae deletion strains, locus YOR270C, strain vph1, stronger effect = lower value 0.895 | S. cerevisiae deletion strains, locus YOR290C, strain snf2, stronger effect = lower value 0.995 | S. cerevisiae deletion strains, locus YOR316C, strain cot1, stronger effect = lower value 1.01 | S. cerevisiae deletion strains, locus YPL051W, strain arl3, stronger effect = lower value 1.02 | S. cerevisiae deletion strains, locus YPL055C, strain LGE1, stronger effect = lower value 0.949 | S. cerevisiae deletion strains, locus YPL078C, strain atp4, stronger effect = lower value 1.02 | S. cerevisiae deletion strains, locus YPL106C, strain sse1, stronger effect = lower value 0.944 | S. cerevisiae deletion strains, locus YPL240C, strain hsp82, stronger effect = lower value 1.02 | S. cerevisiae deletion strains, locus YPL241C, strain CIN2, stronger effect = lower value 1.01 and 0.975 | S. cerevisiae deletion strains, locus YPL256C, strain CLN2, stronger effect = lower value 1.02 | S. cerevisiae deletion strains, locus YPR119W, strain clb2, stronger effect = lower value 1.02 | S. cerevisiae deletion strains, locus YPR141C, strain kar3, stronger effect = lower value 1 | S. cerevisiae deletion strains, locus YPR163C, strain tif3, stronger effect = lower value 1.02 | S. cerevisiae deletion strains, locus YPR167C, strain met16, stronger effect = lower value 1.02 | S. cerevisiae deletion strains, strain wtn01, stronger effect = lower value 1.02 | S. cerevisiae strains, strain wild type, stronger effect = lower value 1
0.292 (active) and 1.01 (inactive): S. cerevisiae deletion strains, locus YMR307W, strain GAS1, stronger effect = lower value
